Among the data in PubChem BioAssay AID651812 (National Center for Advancing Translational Sciences (NCATS), 2012) are Potency values, retold here.

Out of some 2,100 compounds screened, about 650 (31%) were called active. Another 16% or so got no clear call; they are omitted. Calls come from the whole dose curve; as a rule, active = well fitted inhibition curve with a large enough effect; inconclusive = small, poorly fitted or top-dose-only effect; inactive = flat fitted curve, though single readings scatter. The list shows a part of the results. A call without a number means that no potency is given here.
Potency is the fitted concentration of half-maximal effect.

The assay in a line: qHTS for inhibitors of Vif-A3G interactions: Cherry picks. Note: nearly all actives have a fitted effect of over 80% in size. The conditions noted are these: HeLa A3G-eYFP + Vif (tagged APOBEC3G with the HIV-1 protein that degrades it), 24 h; Potency: eYFP fluorescence increase; series mostly up to 36.9 µM. The gist of the method:
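HeLa cells stably expressing A3G-eYFP and Vif, cultured overnight then exposed to compounds at several concentrations for 24 hours at 37 C, 5% CO2; cellular yellow fluorescence (488 nm ex, 500-530 nm em) imaged on Acumen, MG132 positive control.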
In general terms: qHTS replaces the single test concentration by a dilution series.
As for `Clc1ccc2c(c1)C(C1=NCCN1)c1ccccc1CS2` (centres undefined), the Potency entry was “inactive”.

Regarding `Nc1c(C(=O)Nc2nccs2)sc2nc(-c3cccs3)cc(C(F)(F)F)c12`, the Potency is 14 µM (active).

With `O=C(c1[nH]c(C(F)(F)F)nc1-c1ccccc1)N1CCN(c2ccccc2)CC1`, the Potency result is “inactive”.

On to `Cc1ccc(C(=O)NCCn2c(N)c(C#N)c3nc4ccccc4nc32)cc1`, for which the Potency was 23.1 µM (active).

As to `CC1=C(n2nnc3ccccc32)C(c2ccccc2)C(C#N)=C(N)O1` (centres undefined), the Potency entry was “inactive”.

For the compound `CCCCOc1ccc(-c2cc(C(F)(F)F)c(C#N)c(SCC(=O)O)n2)cc1`, the Potency was 18.4 µM (active).

As for `O=C(NCC1CCCO1)c1nn2c(C(F)(F)F)cc(-c3cc(Br)cs3)nc2c1Br` (centres undefined), the Potency was 13 µM (active).

As to `CCCCN(CCC(=O)O)c1ccc(/C=C/c2ccnc3ccccc23)cc1`, the Potency is 18.4 µM (active).

On to `COc1cc(/C=C(\C#N)c2nc3ccccc3s2)ccc1OCC(=O)Nc1ccccc1`, for which the Potency was 17.7 µM (active).

Turning to `CC(=O)Nc1ccc(-c2ccnc3c2CC(C)(C(=O)NCc2ccco2)O3)cc1` (centres undefined), the Potency result is “inactive”.

Take `c1ccc2[nH]c(NN=C3CCCCCC3)nc2c1`: the Potency entry was “inactive”.

Turning to `CCN(CC)c1ccc2cc(-c3nc(-c4cc(OC)c(OC)c(OC)c4)no3)c(=O)oc2c1`, the Potency is 0.58 µM (active).

Regarding `Cc1cc(C)cc(NC(=O)/C=C/c2ccc([N+](=O)[O-])s2)c1`, the Potency is 23.1 µM (active).

With `CN(C)CCNc1ccc2ncn3c4ccc(O)cc4c(=O)c1c23`, the Potency was 20.6 µM (active).

Take `CCOC(=O)Nc1ccc2c3c(cccc13)-c1ccccc1-2`: the Potency entry was “inactive”.

Regarding `Cc1ccc(S(=O)(=O)Nc2cc(-c3nn(C)c(=O)c4ccccc34)ccc2N2CCOCC2)cc1`, the Potency result is “inactive”.

In the case of `Cc1ccc2nsnc2c1NC(=O)c1ccc(-c2cc(Cl)ccc2Cl)o1`, the Potency is 15.8 µM (active).

For the compound `NC(=O)c1ccccc1NC(=S)NC(=O)CCc1ccccc1`, the Potency entry was “inactive”.

Take `COc1ccc2[nH]cc(/C=C/c3cc[n+](C)cc3)c2c1`: the Potency is 13 µM (active).

For the compound `COc1ccc(C)cc1NCc1cc(=O)oc2cc(-c3ccccc3)c(O)cc12`, the Potency entry is “inactive”.

Consider `COc1cc2c(cc1OC)CN(C(=O)c1cc(=O)c3ccccc3o1)CC2`, for which the Potency result was “inactive”.

For the compound `COc1cc(C2Sc3ccccc3NC3=C2C(=O)OC3)cc(OC)c1OC` (centres undefined), the Potency result was “inactive”.

With `CSc1ccc(C2NC(=O)c3ccccc3N2)cc1` (centres undefined), the Potency result was “inactive”.

`CN1/C(=C\C=C(/C#N)C(=O)Nc2ccc(Cl)cc2)C(C)(C)c2ccccc21`: the Potency was 4.98 µM (active).

For the compound `Cc1ccc(C(=O)NC(=C(Cl)Cl)S(=O)(=O)c2ccc(Cl)cc2)cc1`, the Potency result is “inactive”.

As to `CN(C)CCN(C(=O)/C=C/c1cccs1)c1nc2c(F)cc(F)cc2s1`, the Potency result is “inactive”.

For the compound `Cc1ccc(C(=O)NN(C)c2nc3ccccc3nc2C(F)(F)F)cc1`, the Potency result was “inactive”.

Consider `Cn1c(=O)[nH]c(=O)c2c1nc(Br)n2Cc1cccc(Br)c1`, for which the Potency entry is “inactive”.

In the case of `CS(=O)(=O)N(CC(=O)N1CCN(Cc2ccccc2)CC1)c1ccccc1F`, the Potency entry was “inactive”.

For `CCOc1ccc(C(C)=O)cc1COc1cccnc1[N+](=O)[O-]`, the Potency entry is “inactive”.

As for `O=C1NC(c2cccc(Cl)c2)Nc2ccccc21` (centres undefined), the Potency result was “inactive”.

In the case of `CCN(CC)c1ccc(/C=N/N=C(N)N)c(O)c1`, the Potency entry is “inactive”.

Regarding `COc1cc(C(=O)c2ccc3c(c2)OCO3)cc(OC)c1OC`, the Potency entry was “inactive”.

For `Cc1ccc(S(=O)c2ccc([N+](=O)[O-])c3nonc23)cc1` (centres undefined), the Potency is 20.6 µM (active).

Consider `CCN1/C(=C\C=C(C(C)=O)C(C)=O)Sc2ccccc21`, for which the Potency was 20.6 µM (active).

As for `CC(C)(C)c1ccc(Oc2ccc(NC(=O)c3ccccc3C(=O)O)cn2)cc1`, the Potency result is “inactive”.

In the case of `CSc1nc2ccccc2cc1/C=C(\C#N)c1cccc(C)c1`, the Potency result was “inactive”.

Regarding `O=[N+]([O-])c1ccccc1C1Nc2cccc3cccc(c23)N1`, the Potency entry is “inactive”.

Regarding `CCOC(=O)c1[nH]c(C)c(C(=O)Nc2cc(OC)ccc2OC)c1C`, the Potency entry was “inactive”.

`O=C1c2cccc3c([N+](=O)[O-])ccc(c23)C(=O)N1c1ccccn1`: the Potency is 5.8 µM (active).

As for `COc1cc2c(cc1OC)CN(C(=O)c1ccc3nc[nH]c3c1)CC2`, the Potency result was “inactive”.

Regarding `CCOC(=O)Cn1c(=O)c(-c2cc(Br)ccc2N)nc2ccccc21`, the Potency was 11.6 µM (active).

As for `COc1cccc(C2=CC(c3cccs3)n3nnnc3N2)c1` (centres undefined), the Potency entry was “inactive”.

Consider `COc1ccc2c(c1)c(C(=O)N/N=C/c1ccc(Cl)cc1)c(C)n2C`, for which the Potency result was “inactive”.

For `COc1cc2nc(SCC(=O)NCc3ccco3)n(Cc3ccc(Cl)cc3)c(=O)c2cc1OC`, the Potency was 5.8 µM (active).

Regarding `CCOc1ccc(Br)cc1C(=O)Nc1ccc(C(=O)NCC(C)C)cc1`, the Potency was 6.51 µM (active).

On to `CCOC(=O)/C(C#N)=C\C=C1C=CN(C)C=C1`, for which the Potency was 8.2 µM (active).

For `CN(C)c1ccc(/C=C/C(=O)c2c(O)c3ccccc3oc2=O)cc1`, the Potency was 1.46 µM (active).

For `COc1ccc(-n2nnnc2-c2ccccc2)cc1`, the Potency result is “inactive”.

`O=C(Nc1ccc(N2CCOCC2)cc1)c1cccc2ccccc12`: the Potency entry was “inactive”.

In the case of `C(=C\c1ccco1)/C1=NN(c2ccccc2)C(c2ccco2)C1` (centres undefined), the Potency is 23.1 µM (active).

With `COc1cc(OC)c(OC)cc1/C=C1\Oc2cc(OCC(=O)N3Cc4ccccc4C[C@H]3C(=O)O)ccc2C1=O`, the Potency was 4.11 µM (active).

On to `CCOc1cc(/C=C2\CCC/C(=C\c3cc(Cl)c(O)c(OCC)c3)C2=O)cc(Cl)c1O`, for which the Potency is 12.5 µM (active).

On to `COCc1ccc(O)c2ncccc12`, for which the Potency result was “inactive”.

Take `COc1ccc(/C=N/NC(=O)c2cc(OC)c(OC)c(OC)c2)cc1CN1CCc2cc(OC)c(OC)cc2C1C` (centres undefined): the Potency result was “inactive”.

As to `COc1ccccc1C(=O)NC(=S)Nc1ccc(NC(=O)c2ccco2)cc1`, the Potency entry was “inactive”.

For the compound `COc1cccc(-c2cnc3c(NC=O)cc(-c4cc(OC)c(OC)c(OC)c4)cn23)c1`, the Potency entry was “inactive”.

`COc1cccc(C2=CC(c3ccccc3)n3nnnc3N2)c1` (centres undefined): the Potency result is “inactive”.

For `COc1ccc(-n2c(O)c(/C=N/NS(=O)(=O)c3cc(C)ccc3C)c3ccccc3c2=O)cc1OC`, the Potency was 16.4 µM (active).

Take `O=S(=O)(Nc1cccc2ncccc12)c1cccs1`: the Potency entry was “inactive”.

Regarding `CCN(CC)c1ccc(/C=N/NC(=O)c2ccco2)c(O)c1`, the Potency entry was “inactive”.

Take `CC(/C=N/NC(=O)c1cc(-c2ccc(C)s2)[nH]n1)=C\c1ccccc1`: the Potency result was “inactive”.

In the case of `Cc1ccccc1NCC(=O)N=Nc1c(O)[nH]c2ccc([N+](=O)[O-])cc12`, the Potency result was “inactive”.

Regarding `Cc1ccc2c(c1)Oc1ccc(NC(=O)CCl)cc1C(=O)N2`, the Potency entry is “inactive”.

As to `Cc1ccc(Cc2c(C3CCCCC3)nc3ccc(C)cn23)cc1`, the Potency result is “inactive”.

`O=c1c(O)c(-c2cccs2)oc2ccccc12`: the Potency was 2.59 µM (active).

Take `CC(=O)Nc1cccc(-c2ccnc3c2CC(C)(C(=O)Nc2cccc(C(C)=O)c2)O3)c1` (centres undefined): the Potency entry was “inactive”.

As to `COc1cc(/C=N/Nc2ccc(Cl)nn2)cc(OC)c1O`, the Potency entry was “inactive”.

Consider `COc1cc(/C=C2/SC(=S)N(Cc3ccccc3)C2=O)cc(OC)c1O`, for which the Potency result is “inactive”.

In the case of `Cc1cc(NC(=O)CSc2nc(-c3cccs3)nc3ccccc23)no1`, the Potency entry is “inactive”.

Consider `COc1ccc(NC(=O)c2ccc(NC(=O)C(C)C)cc2)c([N+](=O)[O-])c1`, for which the Potency is 10.3 µM (active).

For the compound `FC(F)(F)c1ccccc1NC(=S)NN=C1CCCCCC1`, the Potency entry is “inactive”.

Regarding `Cc1[nH]c2ccccc2c1/C=C/C(=O)c1ccccc1`, the Potency is 23.1 µM (active).

Take `CCNc1cc(N2CCN(C3CCCCC3)CC2)c2noc3c2c1C(=O)c1ccccc1-3`: the Potency is 16.4 µM (active).

`CN(C)c1ccc(/C=C(/C#N)C(=O)NCc2ccccc2)o1`: the Potency was 14.6 µM (active).

As to `CCCCNc1c(-c2ccc(SC3CCCCC3)cc2)nc2cnccn12`, the Potency was 2.8 µM (active).

For the compound `COC1=C/C(=C/c2c(N)n3nc(-c4ccc(C)cc4)sc3nc2=O)C=CC1=O`, the Potency was 14.6 µM (active).

Turning to `Cc1ccc(-n2c(O)c(/C=C3/C(c4ccccc4)=Nc4ccccc43)c(=O)[nH]c2=O)cc1`, the Potency result is “inactive”.

As to `O=C(N/N=C/c1cccc2ccccc12)c1cc2ccccc2o1`, the Potency entry was “inactive”.

Turning to `COc1cc(C2Nc3ccc4ncccc4c3C3=C2C(=O)CCC3)cc(OC)c1O` (centres undefined), the Potency entry was “inactive”.

As to `CCOC(=O)c1c(CN(CC)CC)n(-c2ccccc2)c2ccc(O)cc12`, the Potency entry was “inactive”.

On to `COc1cc(/C=C2/CCC/C(=C\c3cc(O)c(OC)c(Cl)c3)C2=O)cc(Cl)c1O`, for which the Potency was 18.4 µM (active).

For the compound `O=C(Oc1ccc(Cl)c2cccnc12)c1ccco1`, the Potency result was “inactive”.

In the case of `CCOC(=O)C(=Cc1ccc(-n2ccnc2)cc1)C(=O)OCC`, the Potency result is “inactive”.

Take `NC(=O)c1ccc(NC(=O)C#Cc2ccccc2)cc1`: the Potency entry was “inactive”.

With `Cc1ccc(S(=O)(=O)N2CCN(C(=O)CSC(=S)N3CCCC3)CC2)c(C)c1`, the Potency result is “inactive”.

As to `COc1ccc(C2=NOC(C(=O)NCc3ccc(F)cc3)C2)cc1OC` (centres undefined), the Potency entry is “inactive”.

With `COc1ccc(/C=N/n2cc(-c3ccccc3)nc2N)cc1`, the Potency result was “inactive”.

For the compound `C1=Cc2ccccc2/C1=C\c1cc2c3c(c1)CCCN3CCC2`, the Potency is 18.4 µM (active).

As for `CCCn1c(C2CCCN2c2nc(-c3cccc(Br)c3)cs2)nc2ccccc21` (centres undefined), the Potency entry is “inactive”.

In the case of `CC(C)NC(=S)N/N=C1\CCCCc2ccccc21`, the Potency result was “inactive”.

Turning to `CCOC(=O)c1[nH]c(C)c(C(=O)Nc2ccccc2F)c1C`, the Potency entry was “inactive”.

For `O=C(O)CSc1cc(NS(=O)(=O)c2cccc([N+](=O)[O-])c2)c2ccccc2c1O`, the Potency entry was “inactive”.

On to `C#CCSc1nc(-c2cccs2)ccc1C#N`, for which the Potency is 8.2 µM (active).

With `CC(NC(=O)c1ccc(Nc2nc3ccccc3n3nnnc23)cc1)c1ccccc1` (centres undefined), the Potency was 18.4 µM (active).

Take `CC(=O)c1cc(NC(=O)c2ccc(C)cc2)c(=O)oc1/C=C/N(C)C`: the Potency is 16.4 µM (active).

`Nc1nonc1-c1nc2ccccc2n1CC(=O)Nc1cccc(C(F)(F)F)c1`: the Potency was 25.9 µM (active).

As for `Cc1cc(N/N=C/c2ccc([N+](=O)[O-])o2)nc2ccccc12`, the Potency is 20.6 µM (active).

Consider `CC(C)(C)c1ccc(C(=O)C[n+]2cccc3cc(Cl)ccc32)cc1`, for which the Potency is 20.6 µM (active).
